Molecules are shown by their SMILES. Calls of active or inactive are those of the source. Rule for the calls: active = hit-call score of the fitted dose curve at least 0.9, where 1 is the maximum; inactive = score below 0.9.

A short description of the first assay: CCTE_Shafer_MEA_acute_firing_rate_mean: CCTE's Neural Acute Assay for Mean Firing Rate, Shafer Lab (AID 2284009).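 Note: analyzed for loss of signal so actives lower firing rate relative to DMSO.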 The gist of the method: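 Spontaneous spiking of primary rat cortical networks, DIV 13/15, 37 C. Compound 0.03-40 uM, n ≥3 wells; 40 min baseline vs 40 min treated. Endpoint fitted in loss-of-signal direction against DMSO.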
For the compound `Nc1ncn([C@@H]2O[C@H](CO)[C@@H](O)[C@H]2O)c(=O)n1`, the concentration at half-maximal activity (AC50) was 0.00763 µM (active). For the compound `CCOC(=O)c1ccccc1C(=C1C=C(Br)C(=O)C(Br)=C1)c1cc(Br)c(O)c(Br)c1`, the compound was called inactive.

Regarding `CCCCC(CC)COC(=O)c1ccccc1O` (stereo unspecified), the outcome was inactive.

Another assay can be described thus: CCTE_Harrill_HTTr_Viability_MCF7: CCTE's 6-hour Cell Viability Assessment for the High-Throughput Transcriptomics (HTTr) Platform, in MCF-7 cells cultured in DMEM + 10% fetal bovine serum, Harrill Lab (AID 2284010). The gist of the method:
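Eight-point concentration series, six-hour exposure. Propidium iodide exclusion imaged to assess membrane integrity as a cytotoxicity readout; bidirectional fitting was done with DMSO as negative control and activity baseline.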
With `Nc1ncn([C@@H]2O[C@H](CO)[C@@H](O)[C@H]2O)c(=O)n1`, the result was inactive. The same measure, in the same setting: with `O=C1c2cccc(O)c2C(=O)c2c(O)cc(CO)cc21` the entry was “inactive”; with `CCCCCC/C=C\CCCCCCCC(=O)O`, “inactive”; with `c1c[nH]cn1`, “inactive”. Regarding `Cc1ccc(C(C)(C)C)cc1`, the result was inactive. Still for that read-out and setting: with `CC1(C)O[C@@H]2C[C@H]3[C@@H]4C[C@H](F)C5=CC(=O)CC[C@]5(C)[C@H]4[C@@H](O)C[C@]3(C)[C@]2(C(=O)CO)O1` the entry was “inactive”; with `Cn1c([N+](=O)[O-])cnc1COC(N)=O`, “inactive”; with `CCOC(=O)c1ccccc1C(=C1C=C(Br)C(=O)C(Br)=C1)c1cc(Br)c(O)c(Br)c1`, “inactive”. For the compound `C1=Cc2ccccc2C1`, the result was inactive. Same read-out and setting: with `NC(=O)OCC(COC(N)=O)c1ccccc1` the entry was “inactive”; with `CC(=O)[C@H]1[C@H](C#N)C[C@H]2[C@@H]3CC=C4C[C@@H](O)CC[C@]4(C)[C@H]3CC[C@@]21C`, “inactive”; with `OC1CCCCCCCCCCC1`, “inactive”. As to `O=C1C=CC(=O)O1`, the outcome was inactive. Take `CCCCCCCCCCCCCCCC[n+]1ccccc1`: the AC50 was 77.1 µM (active). On to `O=C(O)c1ccccc1Nc1cccc(C(F)(F)F)c1`, for which the outcome was inactive. Regarding `Nc1ccc(N=Nc2ccccc2)c(N)n1`, the result was inactive.

For `Cc1c(C)c([N+](=O)[O-])c(C(C)(C)C)c([N+](=O)[O-])c1C`, the outcome was inactive. As for `CCCCC(CC)COC(=O)c1ccccc1O` (stereo unspecified), the result was inactive. Turning to `CC1(C)O[C@@H]2C[C@H]3[C@@H]4C[C@H](F)C5=CC(=O)C=C[C@]5(C)[C@@]4(F)[C@@H](O)C[C@]3(C)[C@]2(C(=O)CO)O1`, the outcome was inactive.

As to `COc1ccc(-c2coc3cc(O)ccc3c2=O)cc1`, the result was inactive.

Regarding `[Cl][Nd]([Cl])[Cl]`, the outcome was inactive. On the same count and under the same terms, with `CN(C)c1ccc(C(=N)c2ccc(N(C)C)cc2)cc1` the entry was “inactive”. On to `O=C(O)CCCC[C@@H]1SC[C@@H]2NC(=O)N[C@@H]21`, for which the outcome was inactive.

Regarding `C[C@]12C=CC(=O)C=C1CC[C@@H]1[C@@H]2[C@@H](O)C[C@@]2(C)[C@H]1CC[C@]2(O)C(=O)CO`, the result was inactive. On to `CCCCCCCCCCCCCCCC(=O)OCC`, for which the outcome was inactive. On to `CC[C@H]1OC(=O)[C@H](C)[C@@H](O[C@H]2C[C@@](C)(OC)[C@@H](O)[C@H](C)O2)[C@H](C)[C@@H](O[C@@H]2O[C@H](C)C[C@H](N(C)C)[C@H]2O)[C@](C)(O)C[C@@H](C)C(=NOCOCCOC)[C@H](C)[C@@H](O)[C@]1(C)O`, for which the result was inactive. Still for that read-out and setting: with `Cc1cc(=O)n(-c2ccccc2)n1C` the entry was “inactive”. Consider `CCOC(=O)N1CCC(=C2c3ccc(Cl)cc3CCc3cccnc32)CC1`, for which the outcome was inactive. On the same count and under the same terms, with `NC(=O)c1ccccc1O` the entry was “inactive”.

`O=c1[nH]nc(-c2ccc([N+](=O)[O-])o2)o1`: the outcome was inactive. Turning to `CC(=O)Nc1nnc(S(N)(=O)=O)s1`, the result was inactive.

For `c1ccc2c(c1)ccc1cc3c(ccc4ccccc43)cc12`, the outcome was inactive.

Regarding `O=C(Nc1ccccc1)c1ccccc1O`, the result was inactive.

Broadly, the AC50 is the concentration at which the activity in the assay is half-maximal.

These data come from PubChem BioAssay (EPA / NIEHS).
